Data on 14 compounds can be found in PubChem BioAssay (NCATS).

Structures are written as SMILES. Values without a mark were called inactive. Activity calls are given as the source filed them. The call rests on the fitted dose curve; in most records, active means well fitted inhibition curve with a large enough effect; inconclusive means small, poorly fitted or top-dose-only effect; inactive means flat fitted curve, though single readings scatter.
Potency means the concentration at half of the fitted maximal effect.

For this assay, the target named is Luciferin 4-monooxygenase (Photinus pyralis) (UniProt P08659). The experiment in a line: Primary firefly luciferase (FLuc) qHTS assay for identification of artifact compounds. (AID 1845220). Further: nearly all actives have a fitted effect of over 60% in size.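 On activity change, negative = inhibition: plate controls were DMSO vehicle for no effect and no enzyme for full effect.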 The following applies: purified firefly luciferase, luminescence, 5 min; series mostly up to 54.1 µM; activity change, negative = inhibition: at the top concentration. An outline of the steps: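 Compounds sat 15 min at room temperature with 10 uM luciferin and 10 uM ATP (pH 7.6 Tris acetate). Firefly luciferase (10 nM final) was then added, and luminescence was read 5 min later. Data normalized to no-enzyme and DMSO controls were Hill-fitted.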
For orientation: qHTS replaces the single test concentration by a dilution series.
Consider `CC1(C)CCCC2(C)C(CO)C(CO)=CCC12` (centres undefined), for which the “activity change, negative = inhibition” value was -12.4%.

As to `CC(=O)O[C@@H]1CC(C)=C2[C@H]1[C@H](C)CC[C@H]2/C=C(\C)C(=O)O`, the result was inactive. Turning to `C=CC(=O)Nc1cc(Nc2ncc(Cl)c(-c3c[nH]c4ccccc34)n2)c(OC)cc1N(C)CCN(C)C`, the “activity change, negative = inhibition” value was 1.24%.

Consider `Cc1ccccc1C#Cc1ccc(CCC(=O)O)cc1`, for which the Potency was 4.26 µM (active). `COC(=O)Cc1cc2c(c([N+](=O)[O-])c1)N(C(=O)CC[C@H](N)C(=O)O)CC2`: the result was inactive. Turning to `COc1cc(Br)c(S(=O)(=O)Nc2ccc(C(F)(F)F)c(O[C@@H]3CCN(C)C3)c2)cc1OC`, the “activity change, negative = inhibition” value was -16.4%. Regarding `C/C=C1\[C@H](O[C@@H]2O[C@H](CO)[C@@H](O)[C@H](O)[C@H]2O)OC=C2C(=O)OCCc3ccc(O)c(c3)Oc3ccc(cc3)CCOC(=O)C[C@H]21`, the “activity change, negative = inhibition” value is -9.66% [at 25.7 µM]. On the same count and under the same terms, next, `COc1c(/C=C/C(C)(C)O)ccc2c1C(=O)OCc1cc(C)cc(O)c1O2`: 1.65%; `CC(C)/C=C1\NC(=O)C(C(C)C)n2c1nc1c(c2=O)C=CC=CO1` (centres undefined): -8.52%. For the compound `C=C1C(OC(C)=O)CCC2(C)CC3(OC)OC(=O)C(C)=C3CC12` (centres undefined), the compound was called inactive. In the case of `O=C1C=CC(O)(/C=C/C(=O)OC[C@H]2O[C@@H](Oc3ccc(O)cc3)[C@H](O)[C@@H](O)[C@@H]2O)C=C1`, the “activity change, negative = inhibition” value is -4.18% [at 25.7 µM]. `O=S(=O)(Nc1ccccn1)c1ccc(N=Cc2c(O)[nH]c3ccc4ncsc4c23)cc1`: the outcome was “inactive [at 11.6 µM]”. Turning to `COc1cc(N)c(Cl)cc1C(=O)NC[C@@H]1CCN2CCC[C@@H]12`, the “activity change, negative = inhibition” value is -21%. Still for that read-out and setting: in the case of `C=C1CCC2C(C)(C)CCC[C@]2(C)[C@H]1C/C=C(\CO)C(=O)C(=O)O` (some centres undefined) it was -2.78%.
